Our source for the outcome and AC50 values is PubChem BioAssay (EPA / NIEHS).

Active and inactive are the calls of the source. Rule for the calls: active = hit-call score of the fitted dose curve at least 0.9, where 1 is the maximum; inactive = score below 0.9.

The term AC50 denotes the concentration at which the activity in the assay is half-maximal.

Estrogen receptor (Homo sapiens), sequence (P03372 whole entry, looked up): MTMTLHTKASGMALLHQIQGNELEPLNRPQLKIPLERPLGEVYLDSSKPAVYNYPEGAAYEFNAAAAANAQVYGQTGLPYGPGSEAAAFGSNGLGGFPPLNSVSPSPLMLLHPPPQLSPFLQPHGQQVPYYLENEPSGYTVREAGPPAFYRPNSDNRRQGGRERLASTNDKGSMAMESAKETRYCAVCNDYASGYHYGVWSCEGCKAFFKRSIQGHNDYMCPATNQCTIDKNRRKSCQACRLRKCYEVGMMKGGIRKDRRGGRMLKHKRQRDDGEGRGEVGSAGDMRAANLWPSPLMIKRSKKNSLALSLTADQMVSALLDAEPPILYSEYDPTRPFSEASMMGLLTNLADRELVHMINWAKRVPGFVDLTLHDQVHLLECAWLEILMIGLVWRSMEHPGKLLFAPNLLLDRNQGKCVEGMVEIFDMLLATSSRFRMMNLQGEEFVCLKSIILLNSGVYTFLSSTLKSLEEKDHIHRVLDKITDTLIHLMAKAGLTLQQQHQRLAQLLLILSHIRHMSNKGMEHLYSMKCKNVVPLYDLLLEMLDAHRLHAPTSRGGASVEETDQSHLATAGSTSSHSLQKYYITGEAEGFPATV

For this test, the target named is Estrogen receptor (Homo sapiens) (UniProt P03372). The test can be described thus: OT_ERa_GFPERaERE_0480: Odyssey Thera (OT) 8-hour HeLa Transcription Induction Assay for Estrogen Receptor (AID 2283381). How it is done:
OT_ERa_GFPERaERE_0480 is a cell-based, single-readout assay that uses HeLa, a human cervix cell line, with measurements taken at 8 hours after chemical dosing in a 384-well plate.OT_ERa_GFPERaERE_0480 is one of one assay component(s) measured or calculated from the OT_ERa_GFPERaERE_0480 assay. It is designed to make measurements of fluorescent protein induction, a form of inducible reporter, as detected with optical microscopy: fluorescence microscopy signals by Microscopy technology.Data from the assay component OT_ERa_GFPERaERE_0480 was analyzed into 1 assay endpoint. This assay endpoint, OT_ERa_EREGFP_0480, was analyzed in the positive analysis fitting direction relative to DMSO as the negative control and baseline of activity. Using a type of inducible reporter, measures of receptor for gain-of-signal activity can be used to understand the reporter gene at the pathway-level as they relate to the gene ESR1. Furthermore, this assay endpoint can be referred to as a primary readout, because the performed assay has only produced 1 assay endpoint. To generalize the intended target to other relatable targets, this assay endpoint is annotated to the nuclear receptor intended target family, where the subfamily is steroidal.
All assay endpoints are quantified using high content image analysis algorithms.
For `CC(C)(C)c1cc(CCC(=O)OCC(COC(=O)CCc2cc(C(C)(C)C)c(O)c(C(C)(C)C)c2)(COC(=O)CCc2cc(C(C)(C)C)c(O)c(C(C)(C)C)c2)COC(=O)CCc2cc(C(C)(C)C)c(O)c(C(C)(C)C)c2)cc(C(C)(C)C)c1O`, the result was inactive. Still for that read-out and setting: the entry for `CC(=O)CCC(C)C` is “inactive”; for `Cc1ccc([N+](=O)[O-])c(C)c1` it is “inactive”; for `CCCCCCCC/C=C\CCCCCCCC(=O)N(C)CC(=O)O` it is “inactive”.

Regarding `O=C(c1ccccc1)c1ccc(O)cc1O`, the AC50 was 8.62 µM (active). As for `CCCCCCCCn1sc(Cl)c(Cl)c1=O`, the molecule was called inactive. Same read-out and setting: the entry for `Cc1ccc(O)c(-n2nc3ccccc3n2)c1` is “inactive”; for `CCCCOC(=O)[C@H](C)O` it is “inactive”; for `O=C1C=CC(=O)N1c1ccccc1` it is “inactive”. The same measure, in the same setting: the value for `CCCCCCCCCc1ccc(OCCO)cc1` was “inactive”; that for `CCCCC(CC)COC(=O)c1ccc(N(C)C)cc1` (configuration not stated) was “inactive”; that for `OCC1CCCO1` (configuration not stated) was “inactive”. Still for that read-out and setting: the value for `F[Si-2](F)(F)(F)(F)F` was “inactive”; that for `CCCCCCCCCCCCC[N+](C)(C)Cc1ccccc1` was “inactive”. With `CCCCCCCCCCCCCC[P+](CCCC)(CCCC)CCCC`, the AC50 was 10.4 µM (active).

As for `COCCOCCC[Si](C)(O[Si](C)(C)C)O[Si](C)(C)C`, the outcome was inactive. The same measure, in the same setting: the value for `CCCCOC(=O)C(C)O` (configuration not stated) was “inactive”; that for `CCOC(=O)C1CC(=O)C(=C(O)C2CC2)C(=O)C1` (configuration not stated) was “inactive”. Still for that read-out and setting: the entry for `CCCCCCCC/C=C\CCCCCCCC(=O)OCC(O)CO` (configuration not stated) is “inactive”; for `CCC(Cc1c(I)cc(I)c(N)c1I)C(=O)O` (configuration not stated) it is “inactive”; for `CCN=c1cc2oc3cc(NCC)c(C)cc3c(-c3ccccc3C(=O)OCC)c-2cc1C` it is “inactive”. As to `CC(C)(C)c1cc(Cc2cc(C(C)(C)C)c(O)c(C(C)(C)C)c2)cc(C(C)(C)C)c1O`, the molecule was called inactive. Still for that read-out and setting: the entry for `CC(C)OC=O` is “inactive”; for `CCOC(OCC)OCC` it is “inactive”; for `CCN=C1C=CC(=C(c2ccc(N(CC)CC)cc2)c2ccc(N(CC)CC)cc2)c2ccccc21` it is “inactive”. The same measure, in the same setting: the entry for `N#Cc1ccccc1O` is “inactive”. For the molecule `CCc1cc(Cc2cc(CC)c(N)c(CC)c2)cc(CC)c1N`, the molecule was classed as inactive.
